# Inconclusive results are not listed. A structure can be active in one record and inactive in another. Calls of active or inactive are those of the source. Rule for the calls: active = hit-call score of the fitted dose curve at least 0.9, where 1 is the maximum; inconclusive = response in the unintended direction; inactive = score below 0.9.
# Biological target: rat Thyrotropin Releasing Hormone Receptor (TRH), Trhr (gene 25570) (UniProt Q01717)
# Assay: NVS_GPCR_rTRH: NovaScreen (NVS) G Protein-Coupled Receptor Assay for rat Thyrotropin Releasing Hormone Receptor (TRH) (AID 2283329);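 note: hit means lower bound tracer signal versus DMSO baseline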
# How it was run: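 Cell-free radioligand binding on rat forebrain membranes; bound tracer measured by filter-based scintillation counting 4 hours after dosing. Loss of signal versus DMSO baseline indicates displacement; primary screen at 25 uM in duplicate, actives then run in concentration series.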
# Sequence of rat Thyrotropin Releasing Hormone Receptor (TRH), Trhr (gene 25570) (Q01717 whole entry, looked up): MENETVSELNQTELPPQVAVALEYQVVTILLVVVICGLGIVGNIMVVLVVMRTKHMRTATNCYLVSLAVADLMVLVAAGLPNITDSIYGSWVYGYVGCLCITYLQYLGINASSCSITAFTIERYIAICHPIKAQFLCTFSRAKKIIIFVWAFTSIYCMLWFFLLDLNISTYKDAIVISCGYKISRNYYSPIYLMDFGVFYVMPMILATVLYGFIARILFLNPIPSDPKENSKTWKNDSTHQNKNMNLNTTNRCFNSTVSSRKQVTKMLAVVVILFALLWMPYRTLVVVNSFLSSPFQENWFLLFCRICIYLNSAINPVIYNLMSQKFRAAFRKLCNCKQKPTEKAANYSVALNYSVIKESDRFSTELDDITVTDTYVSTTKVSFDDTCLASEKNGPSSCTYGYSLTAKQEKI
row,Compound,outcome
1,CCCCC(CC)COS(=O)(=O)O (configuration not stated),inactive
2,CC1=CCC2CC1C2(C)C (configuration not stated),inactive
3,CCCCC(=O)O,inactive
4,CCOC(=O)c1ccccc1C,inactive
5,CCCCC(C=O)CC (configuration not stated),inactive

# Biological target: human Peripheral-type Benzodiazepine Receptor (PBR), TSPO (gene 706) (UniProt P30536)
# Assay: NVS_MP_hPBR: NovaScreen (NVS) Membrane Protein Assay for human Peripheral-type Benzodiazepine Receptor (PBR) (AID 2283331);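 note: hits reduce radioligand binding relative to DMSO baseline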
# How it was run: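 Using human colon-derived membranes, this one-endpoint binding test reads radioligand loss by scintillation after 1 h. Screening started at 25 uM in duplicate, with positive and negative controls on every plate, and actives moved to dose series.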
# Sequence of human Peripheral-type Benzodiazepine Receptor (PBR), TSPO (gene 706) (P30536 whole entry, looked up): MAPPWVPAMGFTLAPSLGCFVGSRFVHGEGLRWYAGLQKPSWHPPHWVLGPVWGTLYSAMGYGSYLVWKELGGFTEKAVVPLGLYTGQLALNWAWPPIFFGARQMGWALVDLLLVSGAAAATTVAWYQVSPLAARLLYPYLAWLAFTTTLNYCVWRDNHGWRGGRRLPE
row,Compound,AC50
1,CC(Cl)COP(=O)(OCC(C)Cl)OCC(C)Cl (configuration not stated),25 µM (active)
2,COc1ccc(-c2coc3cc(O)cc(O)c3c2=O)cc1,0.293 µM (active)
3,O=C(Oc1ccccc1)c1ccccc1C(=O)Oc1ccccc1,1.78 µM (active)
4,CCCCCCCOC(=O)c1ccc(O)cc1,2.98 µM (active)
5,CCCCC/C=C\C/C=C\CCCCCCCC(=O)O,5.35 µM (active)
6,COC(OC)(C(=O)c1ccccc1)c1ccccc1,21.9 µM (active)
7,O=C(O)c1cc(O)c2ccccc2c1O,18 µM (active)
8,CCCCNS(=O)(=O)c1ccc(C)cc1,7.96 µM (active)
9,C=CCOC(=O)c1ccc(C(=O)OCC=C)c(C(=O)OCC=C)c1,9.19 µM (active)
10,CCOC(=O)C1=NN(c2ccc(Cl)cc2Cl)C(C)(C(=O)OCC)C1 (configuration not stated),10.9 µM (active)
11,COc1ccc(C(=O)/C(Br)=C\C(=O)O)cc1,9.63 µM (active)
12,CCOC(=O)C1=NOC(c2ccccc2)(c2ccccc2)C1,8.19 µM (active)
13,CN(C)c1ccc2nc3ccc(=[N+](C)C)cc-3sc2c1,10.2 µM (active)

# Biological target: rat Peripheral-type Benzodiazepine Receptor (PBR), Tspo (gene 24230) (UniProt P16257)
# Assay: NVS_MP_rPBR: NovaScreen (NVS) Membrane Protein Assay for rat Peripheral-type Benzodiazepine Receptor (PBR) (AID 2283335)
# How it was run: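 Competitive displacement of specific radioligand from rat kidney membrane PBR, read by filtration and scintillation after 1 h. Compounds first tested at 25 uM in duplicate, then in concentration series; signal loss relative to DMSO.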
# Sequence of rat Peripheral-type Benzodiazepine Receptor (PBR), Tspo (gene 24230) (P16257 whole entry, looked up): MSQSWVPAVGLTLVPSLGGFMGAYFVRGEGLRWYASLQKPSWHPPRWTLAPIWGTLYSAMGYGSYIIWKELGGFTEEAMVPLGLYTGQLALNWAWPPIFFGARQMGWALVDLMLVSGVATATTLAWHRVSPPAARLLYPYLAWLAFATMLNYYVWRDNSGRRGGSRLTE
Compound,AC50,outcome
CC(Cl)COP(=O)(OCC(C)Cl)OCC(C)Cl (configuration not stated),13.4 µM (active),
O=C(Oc1ccccc1)c1ccccc1C(=O)Oc1ccccc1,30.9 µM (active),
CCCCCCCOC(=O)c1ccc(O)cc1,,inactive
CCCCC/C=C\C/C=C\CCCCCCCC(=O)O,5.8 µM (active),
O=c1c(O)c(-c2ccc(O)cc2O)oc2cc(O)cc(O)c12,,inactive
COC(OC)(C(=O)c1ccccc1)c1ccccc1,25 µM (active),
O=C(O)c1cc(O)c2ccccc2c1O,13.6 µM (active),
CCCCNS(=O)(=O)c1ccc(C)cc1,1.72 µM (active),
CCOC(=O)C1=NN(c2ccc(Cl)cc2Cl)C(C)(C(=O)OCC)C1 (configuration not stated),9.42 µM (active),
Oc1ccc(/C=C/c2cc(O)cc(O)c2)cc1,,inactive
N#Cc1ccc(C(c2ccc(C#N)cc2)n2cncn2)cc1,6.92 µM (active),
CCOC(=O)C1=NOC(c2ccccc2)(c2ccccc2)C1,,inactive

# Test system: not listed separately
# Assay: NVS_IC_rCaBTZCHL: NovaScreen (NVS) Ion Channel Assay for Calcium Channel, Type L, Benzothiazepine Site (CaBTZCHL) (AID 2283337)
# How it was run: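 Test chemicals were added to rat cortical membranes and incubated 1.5 h with a tritiated or iodinated radioligand for the benzothiazepine site. Bound ligand was separated by filtration and counted. Actives from the 25 uM duplicate screen were retested in concentration series.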
row,Compound,outcome
1,CCCCCCCCC(CO)CCCCCC (configuration not stated),inactive
2,Nc1ccnc(=O)[nH]1,inactive
3,CCCCCCOC(=O)CCCCC(=O)OCCCCCC,inactive

# Biological target: bovine Estrogen Receptor (ER), ESR1 (gene 407238) (UniProt P49884)
# Assay: NVS_NR_bER: NovaScreen (NVS) Nuclear Receptor Binding Assay for bovine Estrogen Receptor (ER) (AID 2283345);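 note: actives lower the bound radioligand count which means they displace the ER ligand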
# How it was run: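 Cell-free radioligand binding with receptor from bovine uterine membranes, read by scintillation counting 18 h after dosing. Loss of specific binding was scored against DMSO; primary screen at 25 uM in duplicate, actives then run as concentration series.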
# Sequence of bovine Estrogen Receptor (ER), ESR1 (gene 407238) (P49884 whole entry, looked up): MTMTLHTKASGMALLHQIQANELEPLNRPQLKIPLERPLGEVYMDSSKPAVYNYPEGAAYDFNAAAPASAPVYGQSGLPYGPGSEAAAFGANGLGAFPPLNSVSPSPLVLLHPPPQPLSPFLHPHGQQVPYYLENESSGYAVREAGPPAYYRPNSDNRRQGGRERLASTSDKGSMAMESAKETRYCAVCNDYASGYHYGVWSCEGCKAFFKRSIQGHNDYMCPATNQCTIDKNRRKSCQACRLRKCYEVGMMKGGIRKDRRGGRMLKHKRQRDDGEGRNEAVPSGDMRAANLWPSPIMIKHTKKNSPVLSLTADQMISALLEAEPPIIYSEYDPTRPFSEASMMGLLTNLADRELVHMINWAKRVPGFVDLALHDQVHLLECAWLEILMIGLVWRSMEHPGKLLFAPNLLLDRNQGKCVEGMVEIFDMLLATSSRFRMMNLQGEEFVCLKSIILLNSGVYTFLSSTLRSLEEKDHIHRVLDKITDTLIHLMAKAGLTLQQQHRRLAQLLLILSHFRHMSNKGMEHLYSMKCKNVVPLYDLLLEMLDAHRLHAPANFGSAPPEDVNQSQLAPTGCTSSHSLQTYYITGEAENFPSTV
Compound,outcome,AC50
C=C[Si](OCCOC)(OCCOC)OCCOC,inactive,
C=CC(=O)OCCCCCCOC(=O)C=C,inactive,
COc1ccc(-c2coc3cc(O)cc(O)c3c2=O)cc1,,14.6 µM (active)
O=S(=O)(O)c1ccc(Nc2nc(Nc3ccc(C=Cc4ccc(Nc5nc(Nc6ccc(S(=O)(=O)O)cc6)nc(N(CCO)CCO)n5)cc4S(=O)(=O)O)c(S(=O)(=O)O)c3)nc(N(CCO)CCO)n2)cc1,inactive,
CCCCCCCOC(=O)c1ccc(O)cc1,,13.2 µM (active)
CCCCC/C=C\C/C=C\CCCCCCCC(=O)O,inactive,
O=c1c(O)c(-c2ccc(O)cc2O)oc2cc(O)cc(O)c12,inactive,
COC(OC)(C(=O)c1ccccc1)c1ccccc1,inactive,
O=C(O)c1cc(O)c2ccccc2c1O,inactive,
CCOC(=O)/C=C\C(=O)OCC,inactive,
Oc1ccc(/C=C/c2cc(O)cc(O)c2)cc1,,25 µM (active)
C=CCCCCCCCCC=O,inactive,
C=CC(=O)OCC(C)OCC(C)OCC(C)OC(=O)C=C (configuration not stated),inactive,
C=C(C)C(=O)OCC(O)COc1ccc(C(C)(C)c2ccc(OCC(O)COC(=O)C(=C)C)cc2)cc1 (configuration not stated),inactive,

# Biological target: chimpanzee Androgen Receptor (AR), AR (gene 747460) (UniProt O97775)
# Assay: NVS_NR_cAR: NovaScreen (NVS) Nuclear Receptor Binding Assay for chimpanzee Androgen Receptor (AR) (AID 2283346);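 note: radioligand displacement from AR measured by scintillation counting in a cell-free assay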
# How it was run: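 Cell-free radioligand displacement using receptor protein extracted from Sf9/Sf21 cells; bound radioligand measured by scintillation counting 72 hours after chemical dosing. Loss of signal versus DMSO baseline indicates binding; primary screen single-concentration in duplicate at 25 uM, actives followed in concentration series.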
# Sequence of chimpanzee Androgen Receptor (AR), AR (gene 747460) (O97775 whole entry, looked up): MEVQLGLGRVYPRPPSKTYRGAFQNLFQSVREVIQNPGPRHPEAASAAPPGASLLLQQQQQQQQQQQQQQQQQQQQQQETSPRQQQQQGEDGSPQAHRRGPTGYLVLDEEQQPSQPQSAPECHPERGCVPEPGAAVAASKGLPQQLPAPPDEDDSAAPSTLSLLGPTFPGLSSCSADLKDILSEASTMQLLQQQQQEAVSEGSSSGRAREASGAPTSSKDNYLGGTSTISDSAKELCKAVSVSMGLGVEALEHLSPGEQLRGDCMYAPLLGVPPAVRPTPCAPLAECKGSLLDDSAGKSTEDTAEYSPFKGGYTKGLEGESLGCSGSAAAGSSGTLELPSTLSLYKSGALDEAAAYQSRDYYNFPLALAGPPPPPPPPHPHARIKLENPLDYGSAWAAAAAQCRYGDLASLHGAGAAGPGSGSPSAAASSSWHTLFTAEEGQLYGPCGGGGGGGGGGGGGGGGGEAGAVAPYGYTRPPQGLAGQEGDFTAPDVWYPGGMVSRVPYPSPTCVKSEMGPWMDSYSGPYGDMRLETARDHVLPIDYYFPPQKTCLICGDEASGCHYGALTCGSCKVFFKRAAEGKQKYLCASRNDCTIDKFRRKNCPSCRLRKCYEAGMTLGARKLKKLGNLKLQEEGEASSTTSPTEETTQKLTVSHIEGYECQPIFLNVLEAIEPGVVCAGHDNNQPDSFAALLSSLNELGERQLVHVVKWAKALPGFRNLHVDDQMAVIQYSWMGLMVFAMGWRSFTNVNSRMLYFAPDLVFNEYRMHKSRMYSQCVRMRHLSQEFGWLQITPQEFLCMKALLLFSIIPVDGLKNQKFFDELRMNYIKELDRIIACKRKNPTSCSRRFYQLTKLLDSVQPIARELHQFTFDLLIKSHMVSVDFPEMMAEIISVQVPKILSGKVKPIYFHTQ
Compound,outcome,AC50
C=C[Si](OCCOC)(OCCOC)OCCOC,inactive,
CCCCC/C=C\C/C=C\CCCCCCCC(=O)O,,25 µM (active)
O=c1c(O)c(-c2ccc(O)cc2O)oc2cc(O)cc(O)c12,,9.55 µM (active)
O=C(O)c1cc(O)c2ccccc2c1O,,35 µM (active)
CCOC(=O)/C=C\C(=O)OCC,,5 µM (active)
C=CC(=O)OCC(C)OCC(C)OCC(C)OC(=O)C=C (configuration not stated),,6.29 µM (active)
N#Cc1ccc(C(c2ccc(C#N)cc2)n2cncn2)cc1,,7.43 µM (active)
CN(C)c1ccc2nc3ccc(=[N+](C)C)cc-3sc2c1,,11.2 µM (active)

# Biological target: Estrogen receptor (Homo sapiens) (UniProt P03372)
# Assay: NVS_NR_hER: NovaScreen (NVS) Nuclear Receptor Binding Assay for human Estrogen Receptor (ER) (AID 2283348)
# How it was run: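 Radiodetection of ligand displacement in a lysate-based, cell-free format using MCF7 extracts, read at 18 hours. Duplicate 25 uM primary testing, then concentration series for actives.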
# Sequence of Estrogen receptor (Homo sapiens) (P03372 whole entry, looked up): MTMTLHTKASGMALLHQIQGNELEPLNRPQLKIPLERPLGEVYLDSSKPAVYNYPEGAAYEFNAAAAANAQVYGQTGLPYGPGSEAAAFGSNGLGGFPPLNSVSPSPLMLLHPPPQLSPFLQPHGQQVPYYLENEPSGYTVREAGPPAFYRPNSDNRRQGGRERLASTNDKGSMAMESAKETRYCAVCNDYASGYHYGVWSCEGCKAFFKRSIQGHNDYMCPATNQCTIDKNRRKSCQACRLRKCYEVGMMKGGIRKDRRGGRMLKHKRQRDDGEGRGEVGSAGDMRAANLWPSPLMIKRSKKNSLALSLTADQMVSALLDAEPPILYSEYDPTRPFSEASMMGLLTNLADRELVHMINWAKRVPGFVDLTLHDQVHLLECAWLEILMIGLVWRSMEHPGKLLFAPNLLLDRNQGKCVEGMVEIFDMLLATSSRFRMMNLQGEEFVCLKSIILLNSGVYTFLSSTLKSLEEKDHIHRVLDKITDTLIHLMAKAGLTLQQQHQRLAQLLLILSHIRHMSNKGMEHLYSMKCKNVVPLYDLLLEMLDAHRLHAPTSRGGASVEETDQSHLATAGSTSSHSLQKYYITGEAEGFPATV
Compound,outcome,AC50
C=CC(=O)OCCCCCCOC(=O)C=C,inactive,
COc1ccc(-c2coc3cc(O)cc(O)c3c2=O)cc1,,0.642 µM (active)
O=S(=O)(O)c1ccc(Nc2nc(Nc3ccc(C=Cc4ccc(Nc5nc(Nc6ccc(S(=O)(=O)O)cc6)nc(N(CCO)CCO)n5)cc4S(=O)(=O)O)c(S(=O)(=O)O)c3)nc(N(CCO)CCO)n2)cc1,inactive,
CCCCCCCOC(=O)c1ccc(O)cc1,,3.5 µM (active)
CCCCC/C=C\C/C=C\CCCCCCCC(=O)O,,25 µM (active)
O=c1c(O)c(-c2ccc(O)cc2O)oc2cc(O)cc(O)c12,,4.3 µM (active)
COC(OC)(C(=O)c1ccccc1)c1ccccc1,inactive,25 µM (active)
Oc1ccc(/C=C/c2cc(O)cc(O)c2)cc1,inactive,2.52 µM (active)
C=CC(=O)OCC(C)OCC(C)OCC(C)OC(=O)C=C (configuration not stated),inactive,
N#Cc1ccc(C(c2ccc(C#N)cc2)n2cncn2)cc1,inactive,
